# Where “and” joins values, the source holds several entries; their conditions need not be identical. Equal entries are not always repeated. Hit rate of the full screen: of about 6,400 compounds, about 610 (9.5%) were called active. Cut-off read from the data, not from the text of the source: active = activity change below about -70%; inconclusive = no clear call, values can overlap the other calls; inactive = above that. The sample as a whole holds a higher share of actives than the screen did. The source holds several records for some structures; these can differ, active in one and inactive in another. *1 amine or outer side, *2 acyl side, *3 side chain or, on linkers, in order; H or OH if unused. Where a SMILES comes first, the peptide text is derived from it. Bridges are numbered along the chain shown (N, C = ends). Roman numbers before positions name the chains, in order. [ ]: non-standard residue; d: D form. The star is where a group is joined. Actinocin(9to1) = Cc1c2oc3c(C)ccc(C(=O)[*:1])c3nc-2c(C(=O)[*:2])c(N)c1=O; NMeV = CN[CH](C(=O)O)C(C)C; Cbz = O=C(OCc1ccccc1)*; Sar = CNCC(=O)O
# Test: T. gondii ME49Luc in HeLa cells, luciferase assay, 72 h, no IFN-y (AID 1259421)
# Details: stronger effect = lower value, concentration not given here
row,SMILES,"activity change, negative = inhibition"
1,CCN(Cc1cccc(S(=O)(=O)O)c1)c1cccc(C(=C2C=CC(=[N+](CC)Cc3cccc(S(=O)(=O)O)c3)C=C2)c2ccc(O)cc2S(=O)(=O)O)c1,-44.9% (inactive)
2,NC(N)=NCC1COC2(CCCCC2)O1 (stereo not drawn),-1.54% (inactive)
3,CC/C(=C(\c1ccccc1)c1ccc(OCCN(C)C)cc1)c1ccccc1,13.1% (inactive) and -14.7% (inactive) and -6.44% (inactive)
4,O=c1c2ccccc2oc2ccccc12,16.7% (inactive)
5,C[C@@H](NCCc1ccc(O)cc1)[C@@H](O)c1ccc(O)cc1,24.4% (inactive)
6,Cc1c2oc3c(C)ccc(C(=O)OC(C)C4NC(=O)C(C(C)C)N(C)C(=O)CN(C)C(=O)C5CCCN5C(=O)C(C(C)C)NC4=O)c3nc-2c(C(=O)OC(C)C2NC(=O)C(C(C)C)N(C)C(=O)CN(C)C(=O)C3CCCN3C(=O)C(C(C)C)NC2=O)c(N)c1=O (stereo not drawn) (I: cyclo([Sar][NMeV]TVP) / II: cyclo([Sar][NMeV]TVP); linker I:3-II:3 via Actinocin(9to1); configuration not given here),-87.1% (active)
7,CCCC(=O)Nc1ncnc2c1ncn2C1OC2COP(=O)(O)OC2C1OC(=O)CCC (stereo not drawn),6.24% (inactive)
8,CC(C)NC[C@@H](C(=O)N1CCN(c2ncnc3c2[C@H](C)C[C@@H]3O)CC1)c1ccc(Cl)cc1,9.17% (inactive)
9,"Cc1c2oc3c(C)ccc(C(=O)N[C@@H]4C(=O)N[C@H](C(C)C)C(=O)N5CCC[C@H]5C(=O)N(C)CC(=O)N(C)[C@@H](C(C)C)C(=O)O[C@@H]4C)c3nc-2c(C(=O)N[C@@H]2C(=O)N[C@H](C(C)C)C(=O)N3CCC[C@H]3C(=O)N(C)CC(=O)N(C)[C@@H](C(C)C)C(=O)O[C@@H]2C)c(N)c1=O (I: T[dV]P[Sar][NMeV] / II: T[dV]P[Sar][NMeV]; ester I:1-I:C, II:1-II:C; linker I:N-II:N via Actinocin(9to1))",-88.5% (active)
10,CC(C)C1C(=O)N(S(C)(=O)=O)[C@@H]2CCN(C(=O)/C=C/CN3CCCCC3)[C@@H]12 (stereo partly drawn),12% (inactive)
11,NCCCCCC(O)(P(=O)(O)O)P(=O)(O)O,13% (inactive)
12,S=c1ccss1,1.03% (inactive)
13,CC[C@@H](C(=O)O)C1CC[C@H](C)C([C@@H](C)[C@H](O)[C@H](C)C(=O)[C@H](CC)C2O[C@]3(C=C[C@@H](O)[C@]4(CC[C@@](C)(C5CC[C@](O)(CC)[C@H](C)O5)O4)O3)[C@H](C)C[C@@H]2C)O1 (stereo partly drawn),-72.7% (active) and -80.8% (active)
14,Cc1cc2ncc(-c3ccccc3)nc2cc1C,459% (inactive)
15,CC1CC2C3CCC4=CC(=O)C=CC4(C)C3(F)C(O)CC2(C)C1(O)C(=O)CO (stereo not drawn),-10.3% (inactive)
16,CN(CC(=O)O)C(=N)N,15.6% (inactive)
17,Nc1nc(=S)c2[nH]cnc2[nH]1,-77.5% (active)
18,COc1ccc(Nc2ccn(-c3ccccc3)n2)cc1,404% (inactive)
19,CCCCC#Cc1nc(NC)c2ncn(C3OC(CO)C(O)C3O)c2n1 (stereo not drawn),-3.28% (inactive)

row,SMILES,"activity change, negative = inhibition"
1,CCn1c(N)c(C(=O)NC)c(=O)c2ccc(C#C[C@@](C)(O)COC)nc21,13.3% (inactive)
2,CN1CCN(C2=Cc3ccccc3Oc3ccc(Cl)cc32)CC1,-2.4% (inactive) and 14.5% (inactive)
3,C[C@H]1O[C@@H](O[C@H]2[C@@H](O)C[C@H](O[C@H]3[C@@H](O)C[C@H](O[C@H]4CC[C@]5(C)C6C[C@@H](O)[C@]7(C)[C@@H](C8=CC(=O)OC8)CC[C@]7(O)C6CC[C@@H]5C4)O[C@@H]3C)O[C@@H]2C)C[C@H](O)[C@@H]1O (stereo partly drawn),-76.7% (active) and -101% (active)
4,Cc1cc(-c2cc(O)ccc2Cl)cc2nnc(Nc3ccc(OCCN4CCCC4)cc3)nc12,-89.7% (active)
5,Cn1cnc2nc(NCCO)nc(NCc3ccccc3)c21,-3.03% (inactive)
6,O=Cc1ccc(CO)o1,3.95% (inactive)
7,Cc1cc(CC(C)CC(C)(C)C)n(O)c(=O)c1 (stereo not drawn),-84.1% (active)
8,c1ccc2[nH]c(-c3nc4ccccc4[nH]3)nc2c1,156% (inactive)
9,Cc1ccc(C(=O)Nc2cccc(C(F)(F)F)c2)cc1Nc1nc(-c2cccnc2)nc2c1cnn2C,-48.8% (inactive)
10,NC(=S)N/N=C/c1ccncc1,6.58% (inactive)
11,O=C(O)CCC/C=C/CC1COC(C(F)(F)F)OC1c1ccccc1O (stereo not drawn),0.246% (inactive)
12,C[C@]12C=CC(=O)C=C1CCC1C2[C@@H](O)C[C@@]2(C)C1CC[C@]2(O)C(=O)COC(=O)CCC(=O)O (stereo partly drawn),-10.6% (inactive) and -6.45% (inactive)
13,CC(=O)c1cc([N+](=O)[O-])c(Sc2ccc(F)cc2F)s1,-85.3% (active)
14,COc1ccc2c(=O)c(CC(=O)O)coc2c1,4.96% (inactive)
15,O=C1[C@@H](Cc2ccc(O)cc2)N2C(=O)CCN(C(=O)NCc3ccccc3)[C@H]2CN1Cc1cccc2ccccc12,1.58% (inactive)
16,CO/N=C(/C(=O)NC1C(=O)N2C(C(=O)O)=C(CSc3nnnn3C)CSC12)c1csc(N)n1 (stereo not drawn),8.82% (inactive)
17,CC(C)C[C@@H](C=O)NC(=O)[C@H](CC(C)C)NC(=O)[C@H](CC(C)C)NC(=O)OCc1ccccc1 (Cbz-Leu-Leu-Leu-aldehyde),-62.8% (inactive) and -91.5% (active)
18,O=P(O)(O)OC[C@H]1OC(O)[C@H](O)[C@@H](O)[C@@H]1O (stereo partly drawn),7.08% (inactive)
19,O=C(O)Cc1ccc2c(c1)C(=O)c1ccccc1CO2,19.3% (inactive)
